Records with an inconclusive call do not appear. The source made the active and inactive calls. The call rests on the fitted dose curve; in most records, active means well fitted curve in the direction sought with a large enough effect; inconclusive means small, poorly fitted or top-dose-only effect, or another doubt; inactive means no such curve, though single readings can be large; an effect the other way counts as inactive or inconclusive.
Columns and labels:
[1] = molecular target: Cellular tumor antigen p53 (Homo sapiens) (UniProt P04637); test: Primary qHTS for small molecule compounds that upregulate eGFP-tagged delta133p53alpha (in N-terminal) cells. (AID 2060322); details: NCI-H358 eGFP-delta133p53alpha fluorescence, 24 h; activation: active compounds read high;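 further: cells pre-induced with doxycycline then dosed without doxycycline; series mostly up to about 56 µM; 0% = DMSO vehicle and 100% = reference activator; nearly all actives have a fitted effect of over 75% in size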
Chain of Cellular tumor antigen p53 (Homo sapiens) (P04637 whole entry, looked up): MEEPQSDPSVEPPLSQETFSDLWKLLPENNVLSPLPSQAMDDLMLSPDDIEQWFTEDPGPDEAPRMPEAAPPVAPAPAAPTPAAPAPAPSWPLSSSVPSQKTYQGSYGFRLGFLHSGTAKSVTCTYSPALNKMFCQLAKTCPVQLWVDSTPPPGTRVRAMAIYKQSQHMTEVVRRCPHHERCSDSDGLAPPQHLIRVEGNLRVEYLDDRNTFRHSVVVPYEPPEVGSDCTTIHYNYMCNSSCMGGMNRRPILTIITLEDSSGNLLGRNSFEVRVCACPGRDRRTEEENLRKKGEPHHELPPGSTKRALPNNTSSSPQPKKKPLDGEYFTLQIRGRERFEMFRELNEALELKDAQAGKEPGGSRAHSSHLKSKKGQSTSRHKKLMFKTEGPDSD
Outline: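 NCI-H358 cells pre-induced 24 h with 10 ng/ml doxycycline for eGFP-delta133p53alpha, plated dox-free and exposed 24 h at 37C to titrated compounds. Fixed, Hoechst-stained; gated GFP peak intensity by laser scanning cytometry, normalized to DMSO (0%) and 57.5 uM 5-azacytidine (100%).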

[2] = molecular target: Aldehyde dehydrogenase, mitochondrial (Homo sapiens) (UniProt P05091); test: qHTS for Inhibitors of the Aldehyde Dehydrogenase Family (ALDH2) Primary screen (AID 2061308);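 further: plate controls were vehicle for no effect and reference inhibitor for full effect; nearly all actives have a fitted effect of over 55% in size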
[3] = molecular target: Retinaldehyde dehydrogenase 3 (Homo sapiens) (UniProt P47895); test: qHTS for Inhibitors of the Aldehyde Dehydrogenase Family (ALDH1A3) Primary screen (AID 2061315);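 further: plate controls were DMSO vehicle for no effect and reference inhibitor for full effect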

COc1c(C)c(OCC=C(C)C)cc2c1COC2=O
inactive: activation [1] -0.763% | Potency [2] | Potency [3]

C[C@@H](NC(=O)c1ccc(C#Cc2cccc(F)c2)cn1)C(C)(C)O
inactive: activation [1] -4.33% | Potency [2] | Potency [3]

C=C(C)[C@@H]1CC[C@](C)(O)[C@@H](OC(=O)c2ccccc2)C1
inactive: activation [1] -15.2% | Potency [2] | Potency [3]

C/C=C(\C)C(=O)OC1C=C(C)CC(OC(=O)c2ccc(O)cc2)C2C1(C)CCC2(O)C(C)C (configuration not stated)
inactive: activation [1] -7.63% | Potency [2] | Potency [3]

CC1(C)CC[C@]2(C(=O)O)[C@H](O)C[C@]3(C)C(=CCC4[C@@]5(C)CC[C@H](O[C@@H]6O[C@H](CO[C@@H]7OC[C@H](O)[C@H](O)[C@H]7O[C@@H]7OC[C@H](O)[C@H](O)[C@H]7O)[C@@H](O)[C@H](O)[C@H]6O)C(C)(C)C5CC[C@]43C)[C@@H]2C1 (some centres not stated)
inactive: activation [1] -4.46% | Potency [2] | Potency [3]

CCC/C=C1\OC(=O)C2=C1CCC(O)C2O (configuration not stated)
inactive: activation [1] 12.2% | Potency [2] | Potency [3]

COc1ccc(C2(O)c3ccccc3NC(=O)C2O)cc1 (configuration not stated)
inactive: activation [1] -3.82% | Potency [2] | Potency [3]

CC(=O)N[C@H]1[C@H](O[C@H]2CC[C@]3(C)C4CC=C5[C@@H]6CC(C)(C)CC[C@]6(C(=O)O)[C@H](O)C[C@@]5(C)[C@]4(C)CC[C@H]3C2(C)C)O[C@H](CO)[C@@H](O)[C@@H]1O (some centres not stated)
inactive: activation [1] 9.82% | Potency [2] | Potency [3]

CC1(C)CC[C@]2(C(=O)O[C@@H]3O[C@H](CO)[C@@H](O)[C@H](O)[C@H]3O)CC[C@]3(C)C(=CCC4[C@@]5(C)CC[C@H](O[C@@H]6O[C@H](C(=O)O)[C@@H](O)[C@H](O)[C@H]6O)C(C)(C)C5CC[C@]43C)C2C1 (some centres not stated)
inactive: activation [1] -0.893% | Potency [2] | Potency [3]
